# Assay outcomes: PubChem BioAssay, several laboratories
# Most compounds without a hit are left out; they make up all but 2.2% or so of the library.
# CHO-K1 Ca antag – nonselective inhibitor or artifact in parental CHO-K1 cells; 0.6% of 360,000 active; inhibition, % at 3 µM; ATP-induced calcium, Fluo-8 fluorescence; AID 602250;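 active = inhibition above a per-plate cutoff, the plate's mean sample inhibition plus 3 SD, cut at about 24% in these data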;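 note: 0% = DMSO plus EC80 ATP and 100% = DMSO alone without ATP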
# CHO-K1 Ca PAM – M1 PAM counterscreen hit in parental CHO-K1 cells; activation, % at 3 µM; AID 602247; 0.02% of 360,000 active; ATP EC20, Fluo-8 calcium fluorescence; 0% at ATP EC20, 100% at ATP max;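 active = activation above the run cutoff, the mean activation of all test compounds plus 3 SD, cut at about 40% in these data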;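 note: peak over basal fluorescence ratio in a 140 s read after ATP addition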
# TMEM16A inh – inhibitors of mouse TMEM16A calcium-activated chloride channel | 1.2% of 310,000 active | normalized B-score (activity score, 25-100; higher = stronger inhibition) at 10 µM | HEK293 TMEM16A/YFP iodide influx fluorescence, ionomycin | Q8BHY3;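 active = ratio plate-corrected score three or more library SD toward inhibition, starting fluorescence score within five deviations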;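 note: score derived from kinetic fluorescence span divided by baseline fluorescence per well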
# Target sequence (Q8BHY3 whole entry, looked up): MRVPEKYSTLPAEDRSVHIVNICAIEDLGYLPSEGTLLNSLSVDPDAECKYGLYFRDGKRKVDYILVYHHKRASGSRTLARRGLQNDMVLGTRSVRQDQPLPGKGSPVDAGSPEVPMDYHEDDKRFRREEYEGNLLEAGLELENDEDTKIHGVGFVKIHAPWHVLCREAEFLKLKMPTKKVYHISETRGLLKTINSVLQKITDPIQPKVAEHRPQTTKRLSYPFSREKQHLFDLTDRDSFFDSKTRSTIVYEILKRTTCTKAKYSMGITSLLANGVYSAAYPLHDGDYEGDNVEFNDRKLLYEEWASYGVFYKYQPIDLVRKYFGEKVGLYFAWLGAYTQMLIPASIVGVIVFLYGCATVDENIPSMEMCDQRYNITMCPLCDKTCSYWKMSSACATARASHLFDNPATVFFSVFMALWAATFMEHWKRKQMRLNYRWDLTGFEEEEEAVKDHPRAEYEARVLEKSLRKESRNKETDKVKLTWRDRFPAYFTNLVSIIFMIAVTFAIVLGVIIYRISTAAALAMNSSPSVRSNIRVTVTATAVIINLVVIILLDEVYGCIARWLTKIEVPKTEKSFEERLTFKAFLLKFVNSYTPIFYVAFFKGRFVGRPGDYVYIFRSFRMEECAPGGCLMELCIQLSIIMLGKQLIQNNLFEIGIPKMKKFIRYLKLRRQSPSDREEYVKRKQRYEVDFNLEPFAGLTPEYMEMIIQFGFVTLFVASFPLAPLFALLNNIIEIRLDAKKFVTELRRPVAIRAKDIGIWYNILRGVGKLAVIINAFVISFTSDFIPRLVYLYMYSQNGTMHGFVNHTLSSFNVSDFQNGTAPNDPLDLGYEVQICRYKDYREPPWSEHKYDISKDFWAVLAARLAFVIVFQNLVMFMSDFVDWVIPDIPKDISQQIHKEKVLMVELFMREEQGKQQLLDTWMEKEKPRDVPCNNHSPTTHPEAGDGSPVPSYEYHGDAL
# M1 ag parental – M1 agonist counterscreen hit in parental CHO-K1 cells | 0.48% of 360,000 active | activation, % at 3 µM | Fluo-8 calcium fluorescence; scaled to maximal ATP response, vehicle zero; in the data active = activation above about 15%;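 note: untransfected CHO-K1 host cells lacking M1 receptor as counterscreen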
# ANO1 activ – activates or potentiates the mouse TMEM16A chloride channel | HEK293 TMEM16A/YFP-H148Q/I152L, iodide quench fluorescence; active compounds read low | B-score at 10 µM | 0.3% of 340,000 active | AID 623877;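 active = fluorescence-ratio B-score plate-corrected deviation score at least 3 library SD below zero, with starting fluorescence score within 5 deviations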;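 note: channel opened by trigger with iodide after compound preincubation; score built on the fluorescence ratio of max minus min over baseline; more negative score means more quench and so TMEM16A activation or potentiation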
# NTR1 agonist – agonists of human neurotensin receptor NTR1. P30989. NTR1-U2OS beta-arrestin-GFP spot imaging, agonist mode. activation, % at 20 µM. 0.17% of 330,000 active. AID 493036;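 active = activation at or above 40% of the spot to cytoplasm intensity ratio, with at least 20 cells analyzed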;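 note: 0% = DMSO without peptide and 100% = 100 nM NTR1 peptide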
# TMEM16A reconf – TMEM16A (mouse) chloride channel inhibition, re-confirmation; shares compounds with TMEM16A inh; HEK293 TMEM16A/YFP-H148Q, iodide quench fluorescence; ionomycin added to raise cell calcium; inhibition, % at 10 µM; 39% of 2,300 active; AID 652189;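 active = mean duplicate percent inhibition, scaled so buffer wells are 0 and the reference blocker 100, over three buffer SD above buffer mean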
# HEK293 Ca mobil – calcium mobilization counter-screen hit for TMEM16A inhibitor series | AID 652231 | shares compounds with TMEM16A inh | TMEM16A/YFP HEK293, Fluo4 calcium mobilization | 2% of 2,300 active | calcium response (% of ionomycin), % at 10 µM;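 active = duplicate-averaged calcium signal over 20% of the ionomycin maximum, relative to buffer baseline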;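 note: each well's signal is peak minus trough fluorescence divided by its pre-addition baseline; 0% = buffer wells and 100% = ionomycin wells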
# YFP-HEK293 quench – acts in parental YFP-HEK293 cells lacking TMEM16A, counter-screen. shares compounds with TMEM16A inh. iodide YFP quench, ionomycin. YFP ratio F(max-min)/F0 at 10 µM. 2,300 tested, under 10 active. AID 652233;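 active = yellow fluorescent protein signal ratio exceeding the buffer control mean by over 5 SD of those controls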;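 note: ratio is mean of duplicate wells from kinetic YFP trace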
# ClC-1 rat inh – selectivity of TMEM16A inhibitors: inhibition of rat ClC-1 chloride channel; 2,300 tested, under 10 active; AID 652236; ratio percent, % at 10 µM; shares compounds with TMEM16A inh; CHO ClC-1-YFP, iodide influx fluorescence quench; iodide control reads 0, buffer control 100;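 active = duplicate-mean ratio percent above the mean of iodide-only control wells, which defines zero, plus 5 of their SD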;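 note: higher percent means stronger block of ClC-1 iodide influx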
# * = called active by the depositor; i = inactive; . = no result shown.
SMILES,CHO-K1 Ca antag,CHO-K1 Ca PAM,TMEM16A inh,M1 ag parental,ANO1 activ,NTR1 agonist,TMEM16A reconf,HEK293 Ca mobil,YFP-HEK293 quench,ClC-1 rat inh
Fc1ccc(-c2nnc(CN3CCN(c4ncc(C(F)(F)F)cc4Cl)CC3)o2)cc1,-13,17,100*,0,i,0,i,i,-1.1,-19
CCOc1ccc(NC(=O)CSc2ncn[nH]2)cc1,-6,19,i,1,i,0,.,.,.,.
CCOc1ccc(-n2ccnc2SCC(=O)NCc2ccc3c(c2)OCO3)cc1,4,5,100*,2,i,0,20%*,i,-1.2,-8
CCOC(=O)C1CCCN(S(=O)(=O)c2ccc(S(=O)(=O)N(CC)CC)cc2)C1 (stereo not given),18,1,25*,13,i,0,i,i,-0.97,-20
Cc1cc(NC(=O)c2ccc(S(=O)(=O)N3CCOCC3)cc2)nc2c1c(=O)oc1ccccc12,.,.,i,.,.,3,.,.,.,.
CN1c2ccsc2C(O)=C(C(=S)Nc2ccc(F)c(Cl)c2)S1(=O)=O,-5,14,25*,4,i,5,21%*,i,-1.1,-10
CCN(CC)c1ccc(C=Nc2cc(C)cc(C)c2)c(O)c1,-10,22,25*,1,-5.2*,2,i,i,-1.1,-3
COCCNC(=O)c1ccc(N2CC3CC(C2)c2cccc(=O)n2C3)c(NC(=O)c2ccccc2Br)c1 (stereo not given),4,0,.,0,.,.,.,.,.,.
COc1ccc(OCCNC(=O)C2(C)CCN2Cc2ccc3ccccc3c2)cc1 (stereo not given),6,-11,.,2,.,.,.,.,.,.
CCCCCCn1c2c(c(=N)c3c1CCC3)CCC2,-8,12,i,0,i,5,.,.,.,.
O=C(CN1CCC(C(=O)c2ccc(F)cc2)CC1)Nc1ccc(F)cc1,-12,17,100*,3,i,-1,i,i,-1,-8
Cc1ccc(OCCNC(=O)c2cccc(S(=O)(=O)N3CCN(C)CC3)c2)cc1,3,11,.,1,i,-2,.,.,.,.
CN(Cc1ccccc1)C(=O)c1ccc(NC(=O)Cc2cccc(NC(=O)C3CCCN(C(=O)C4CCC4)C3)c2)cc1 (stereo not given),-11,16,.,1,i,1,.,.,.,.
O=S(=O)(Nc1ccc(S(=O)(=O)N2CCCCC2)cc1)c1ccc(Br)s1,0,1,25*,3,i,1,i,i,-0.95,-4
CCCc1ccc2c(C(F)(F)F)cc(C(F)(F)F)cc2n1,-1,22,.,1,.,.,.,.,.,.
Cc1nn(S(=O)(=O)c2cccs2)c(C)c1Sc1ccc([N+](=O)[O-])cc1,1,8,100*,4,i,1,44%*,i,-0.99,-20
CCOc1ccc(C2CC=C(C(C)=O)CN2S(=O)(=O)c2ccc(C)cc2)cc1 (stereo not given),-10,15,.,3,.,.,.,.,.,.
COc1cccc(NC(=O)CN(C)C(=O)c2cccc(S(=O)(=O)N3CCN(c4ccc(F)cc4)CC3)c2)c1,3,-10,100*,3,i,0,i,i,-0.98,-2
COc1ccc(NS(=O)(=O)c2ccc(-c3cnc(C4CC4)o3)cc2)cc1OC,23,-19,25*,16*,i,0,34%*,i,-1,-24
CCc1ccccc1N=C1S/C(=C/c2ccccc2OCC(=O)N2CCOCC2)C(=O)N1C,-5,14,i,3,i,13,.,.,.,.
N#Cc1c(C(F)(F)F)cc(-c2ccccc2)[nH]c1=O,-2,14,i,4,i,-1,.,.,.,.
Cc1cc(C(=O)N2CCN(C(=O)C3CCCO3)CC2)no1 (stereo not given),-9,-1,100*,0,i,2,20%*,i,-0.96,-6
